According to PubChem BioAssay (Tox21):
Records with an inconclusive call do not appear. Activity calls are given as the source filed them. Calls come from the whole dose curve; as a rule, active = well fitted curve in the direction sought with a large enough effect in the repeat runs; inconclusive = weak or mixed curves; inactive = no such curve, though single readings can be large; an effect the other way counts as inactive or inconclusive.

Experiments:
[1] = Caspase-3/7 induction in HepG2 cells by small molecules, qHTS cell viability counter screen (AID 1346981); note: nearly all actives have a fitted effect of over 30% in size; note: potency is the fitted concentration of half-maximal effect; for activity change, negative = cytotoxicity: series mostly up to about 92 µM
Outline: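 Cell viability is measured as a cytotoxicity counter screen alongside the Caspase-Glo 3/7 readout in identical wells. Wild-type HepG2 cells are treated with test compounds for 16 hr at 37 C before CellTiter-Fluor addition and a 1-hr incubation.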

[2] = target: Nuclear receptor subfamily 1 group I member 2 (Homo sapiens) (UniProt O75469); assay: Human pregnane X receptor (PXR) small molecule agonists, qHTS assay (AID 1346982); note: nearly all actives have a fitted effect of over 35% in size; note: potency is the fitted concentration of half-maximal effect
Chain of Nuclear receptor subfamily 1 group I member 2 (Homo sapiens) (O75469 whole entry, looked up): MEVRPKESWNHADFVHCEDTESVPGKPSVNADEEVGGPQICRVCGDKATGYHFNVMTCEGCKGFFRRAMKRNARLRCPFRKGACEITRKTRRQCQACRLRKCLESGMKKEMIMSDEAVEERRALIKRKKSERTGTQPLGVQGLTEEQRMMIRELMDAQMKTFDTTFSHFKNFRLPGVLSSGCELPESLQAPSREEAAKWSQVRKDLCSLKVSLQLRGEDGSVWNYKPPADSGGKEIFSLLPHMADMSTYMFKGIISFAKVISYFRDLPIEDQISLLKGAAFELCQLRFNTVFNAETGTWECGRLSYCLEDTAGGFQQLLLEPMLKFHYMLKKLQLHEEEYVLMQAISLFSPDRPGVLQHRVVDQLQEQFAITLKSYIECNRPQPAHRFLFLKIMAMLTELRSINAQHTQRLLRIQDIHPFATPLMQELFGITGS
Outline: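 Cells: HepG2 stably carrying PXR-Luc. Medium held 5% charcoal-stripped FBS. Compounds in DMSO added after 5 hr plating, incubated 24 hr, then luminescence quantified with ONE-Glo.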

[3] = target: Nuclear receptor subfamily 1 group I member 2 (Rattus norvegicus) (UniProt Q9R1A7); assay: Rat pregnane X receptor (rPXR) activation by small molecules, qHTS assay (AID 1346983); details: rPXR luciferase reporter cells, One-Glo luminescence, 24 h; max activation: active compounds read high; note: nearly all actives have a fitted effect of over 20% in size
Chain of Nuclear receptor subfamily 1 group I member 2 (Rattus norvegicus) (Q9R1A7 whole entry, looked up): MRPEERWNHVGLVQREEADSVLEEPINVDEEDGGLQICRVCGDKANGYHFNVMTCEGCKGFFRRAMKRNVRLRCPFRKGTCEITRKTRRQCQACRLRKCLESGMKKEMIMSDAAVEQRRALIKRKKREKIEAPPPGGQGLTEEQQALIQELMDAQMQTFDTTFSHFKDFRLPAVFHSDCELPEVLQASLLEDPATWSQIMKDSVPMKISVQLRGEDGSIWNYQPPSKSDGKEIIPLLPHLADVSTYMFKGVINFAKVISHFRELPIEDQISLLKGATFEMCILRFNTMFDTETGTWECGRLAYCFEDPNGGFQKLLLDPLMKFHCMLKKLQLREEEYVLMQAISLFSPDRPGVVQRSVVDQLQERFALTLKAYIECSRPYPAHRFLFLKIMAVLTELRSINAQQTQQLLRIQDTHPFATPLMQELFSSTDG
Outline: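 Cell-based rPXR luciferase reporter assay, 2,000 cells per well, rested 5hr at 37 C before compound addition in DMSO, then 24 hr at 37 C. One-Glo reagent was added and luminescence read after 30 min at room temperature.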

[4] = target: Nuclear receptor subfamily 1 group I member 2 (Homo sapiens) (UniProt O75469); assay: Human pregnane X receptor (PXR) activation by small molecules, qHTS assay (AID 1346985); note: nearly all actives have a fitted effect of over 40% in size
Outline: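 DPX-2 cells (HepG2 co-transfected with a PXR response element and a CYP3A4-promoter luciferase construct) were seeded at 2,000 per well, rested 5 hr at 37C, then exposed to DMSO-dissolved compounds for 24 hr. Activation was read as luciferase luminescence.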

[5] = target: Cytochrome P450 2D6 (Homo sapiens) (UniProt P10635); assay: Cytochrome P450 Family 2 Subfamily D Member 6 (CYP2D6) small molecule antagonists: luciferase reporter qHTS assay (AID 1671196); note: nearly all actives have a fitted effect of over 50% in size; note: potency is the fitted concentration of half-maximal effect; for activity change, negative = inhibition: series mostly up to about 120 µM
Chain of Cytochrome P450 2D6 (Homo sapiens) (P10635 whole entry, looked up): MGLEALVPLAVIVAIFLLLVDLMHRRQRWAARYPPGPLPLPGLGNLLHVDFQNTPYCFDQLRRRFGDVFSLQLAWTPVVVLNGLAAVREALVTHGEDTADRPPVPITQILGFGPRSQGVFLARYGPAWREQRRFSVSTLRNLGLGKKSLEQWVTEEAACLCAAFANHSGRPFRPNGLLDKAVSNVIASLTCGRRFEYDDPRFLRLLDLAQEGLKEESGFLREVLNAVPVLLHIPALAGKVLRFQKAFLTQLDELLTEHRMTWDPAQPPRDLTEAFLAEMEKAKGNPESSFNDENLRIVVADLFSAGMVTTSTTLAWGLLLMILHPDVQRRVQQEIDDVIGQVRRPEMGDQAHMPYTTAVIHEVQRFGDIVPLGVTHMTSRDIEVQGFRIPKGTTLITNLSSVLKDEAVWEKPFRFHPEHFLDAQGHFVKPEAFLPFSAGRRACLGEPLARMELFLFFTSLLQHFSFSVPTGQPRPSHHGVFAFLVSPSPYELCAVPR
Outline: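 Enzyme and proluciferin substrate were first combined with test chemical for 10 min at room temperature. Adding NADPH regeneration solution started a 1 h reaction, stopped with luciferin detection reagent and read by luminescence 20 min later.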

[6] = target: Cytochrome P450 2C19 (Homo sapiens) (UniProt P33261); assay: Cytochrome P450 Family 2 Subfamily C Member 19 (CYP2C19) small molecule antagonists: luciferase reporter qHTS assay (AID 1671197); note: nearly all actives have a fitted effect of over 65% in size; note: potency is the fitted concentration of half-maximal effect; for activity change, negative = inhibition: series mostly up to about 120 µM
Chain of Cytochrome P450 2C19 (Homo sapiens) (P33261 whole entry, looked up): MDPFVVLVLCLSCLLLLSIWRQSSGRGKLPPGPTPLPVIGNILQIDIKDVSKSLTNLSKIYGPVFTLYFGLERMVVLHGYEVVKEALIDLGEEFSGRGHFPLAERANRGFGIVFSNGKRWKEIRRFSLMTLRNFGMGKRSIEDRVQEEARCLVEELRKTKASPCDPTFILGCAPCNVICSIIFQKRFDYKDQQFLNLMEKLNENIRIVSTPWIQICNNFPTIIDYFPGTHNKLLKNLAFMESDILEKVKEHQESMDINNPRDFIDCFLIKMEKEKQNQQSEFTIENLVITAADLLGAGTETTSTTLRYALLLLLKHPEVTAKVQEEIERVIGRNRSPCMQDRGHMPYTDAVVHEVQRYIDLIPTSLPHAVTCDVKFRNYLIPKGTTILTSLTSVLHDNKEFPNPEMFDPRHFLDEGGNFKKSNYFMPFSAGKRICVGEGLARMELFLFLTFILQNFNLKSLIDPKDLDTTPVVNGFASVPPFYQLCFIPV
Outline: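 Relative luminescence units recorded 20 min after the detection reagent stopped a 1 h, 37C CYP2C19 reaction on proluciferin substrate, which was started by NADPH regeneration following 10 min room-temperature compound preincubation; ketoconazole positive control.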

[7] = target: Cytochrome P450 2C9 (Homo sapiens) (UniProt P11712); assay: Cytochrome P450 Family 2 Subfamily C Member 9 (CYP2C9) small molecule antagonists: luciferase reporter qHTS assay (AID 1671198); note: nearly all actives have a fitted effect of over 50% in size; note: potency is the fitted concentration of half-maximal effect; for activity change, negative = inhibition: series mostly up to about 120 µM
Chain of Cytochrome P450 2C9 (Homo sapiens) (P11712 whole entry, looked up): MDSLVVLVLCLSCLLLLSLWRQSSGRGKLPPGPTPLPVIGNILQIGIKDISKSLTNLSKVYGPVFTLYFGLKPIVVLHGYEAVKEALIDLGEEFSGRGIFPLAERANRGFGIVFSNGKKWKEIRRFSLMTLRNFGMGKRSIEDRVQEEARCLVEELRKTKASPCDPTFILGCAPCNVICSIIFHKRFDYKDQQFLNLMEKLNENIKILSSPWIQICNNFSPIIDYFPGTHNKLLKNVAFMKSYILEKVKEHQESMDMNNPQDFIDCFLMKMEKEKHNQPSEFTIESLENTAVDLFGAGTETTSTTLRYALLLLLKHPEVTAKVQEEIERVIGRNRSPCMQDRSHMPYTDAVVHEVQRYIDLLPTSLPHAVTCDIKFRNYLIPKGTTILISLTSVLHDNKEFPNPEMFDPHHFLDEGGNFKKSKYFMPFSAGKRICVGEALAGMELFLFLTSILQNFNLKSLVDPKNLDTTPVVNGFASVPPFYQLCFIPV
Outline: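 CYP2C9 activity was measured with a P450-Glo proluciferin substrate. Enzyme–substrate mix was held with compound for 10 min at room temperature, then NADPH regeneration solution was added for 1 h at 37C. Luciferin product was read as luminescence.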

[8] = target: Cytochrome P450 1A2 (Homo sapiens) (UniProt P05177); assay: Cytochrome P450 Family 1 Subfamily A Member 2 (CYP1A2) small molecule antagonists: luciferase reporter qHTS assay (AID 1671199); note: nearly all actives have a fitted effect of over 50% in size; note: potency is the fitted concentration of half-maximal effect; for activity change, negative = inhibition: series mostly up to about 120 µM
Chain of Cytochrome P450 1A2 (Homo sapiens) (P05177 whole entry, looked up): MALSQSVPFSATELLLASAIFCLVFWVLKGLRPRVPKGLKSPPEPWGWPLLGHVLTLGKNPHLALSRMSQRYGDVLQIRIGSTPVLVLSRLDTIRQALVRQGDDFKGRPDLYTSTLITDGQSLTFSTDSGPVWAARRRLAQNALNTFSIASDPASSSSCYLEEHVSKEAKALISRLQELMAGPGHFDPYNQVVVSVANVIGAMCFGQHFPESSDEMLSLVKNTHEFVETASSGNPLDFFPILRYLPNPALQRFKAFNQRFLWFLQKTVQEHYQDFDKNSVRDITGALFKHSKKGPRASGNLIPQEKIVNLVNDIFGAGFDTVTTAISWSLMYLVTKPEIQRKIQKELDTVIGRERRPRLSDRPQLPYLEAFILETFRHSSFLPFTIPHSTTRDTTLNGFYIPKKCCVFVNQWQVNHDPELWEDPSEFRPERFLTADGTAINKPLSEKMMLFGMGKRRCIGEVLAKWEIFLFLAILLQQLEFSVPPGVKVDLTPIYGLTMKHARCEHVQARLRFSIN
Outline: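 Compounds were incubated with CYP1A2 and a luminogenic proluciferin substrate for 10 min at room temperature before the reaction was started with NADPH regeneration solution. After 1 h, detection reagent was added and light output, proportional to CYP activity, was recorded.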

[9] = target: Nuclear receptor subfamily 1 group I member 2 (Homo sapiens) (UniProt O75469); assay: CYP3A4 induction through human pregnane X receptor (PXR) by small molecules, qHTS assay (AID 1346984); note: nearly all actives have a fitted effect of over 40% in size; note: potency is the fitted concentration of half-maximal effect
Outline: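 Quantitative HTS in DPX-2 cells, i.e. HepG2 transfected with PXR response element and CYP3A4-promoter luciferase. Compounds in DMSO incubated 24hr at 37C; then P450-Glo CYP3A4 substrate, 3uM final, 3hr; One-Glo luminescence.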

[10] = target: Voltage-gated inwardly rectifying potassium channel KCNH2 (Homo sapiens) (UniProt Q12809); assay: Human Ether-a-go-go-Related Gene (hERG) channel small molecule antagonists: fluorescence cell-based qHTS assay (AID 1671200); note: nearly all actives have a fitted effect of over 50% in size; note: potency is the fitted concentration of half-maximal effect;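 for activity change, negative = inhibition: hERG-expressing U2OS cells given a thallium stimulus after FluxOR II dye loading; series mostly up to about 77 µM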
Chain of Voltage-gated inwardly rectifying potassium channel KCNH2 (Homo sapiens) (Q12809 whole entry, looked up): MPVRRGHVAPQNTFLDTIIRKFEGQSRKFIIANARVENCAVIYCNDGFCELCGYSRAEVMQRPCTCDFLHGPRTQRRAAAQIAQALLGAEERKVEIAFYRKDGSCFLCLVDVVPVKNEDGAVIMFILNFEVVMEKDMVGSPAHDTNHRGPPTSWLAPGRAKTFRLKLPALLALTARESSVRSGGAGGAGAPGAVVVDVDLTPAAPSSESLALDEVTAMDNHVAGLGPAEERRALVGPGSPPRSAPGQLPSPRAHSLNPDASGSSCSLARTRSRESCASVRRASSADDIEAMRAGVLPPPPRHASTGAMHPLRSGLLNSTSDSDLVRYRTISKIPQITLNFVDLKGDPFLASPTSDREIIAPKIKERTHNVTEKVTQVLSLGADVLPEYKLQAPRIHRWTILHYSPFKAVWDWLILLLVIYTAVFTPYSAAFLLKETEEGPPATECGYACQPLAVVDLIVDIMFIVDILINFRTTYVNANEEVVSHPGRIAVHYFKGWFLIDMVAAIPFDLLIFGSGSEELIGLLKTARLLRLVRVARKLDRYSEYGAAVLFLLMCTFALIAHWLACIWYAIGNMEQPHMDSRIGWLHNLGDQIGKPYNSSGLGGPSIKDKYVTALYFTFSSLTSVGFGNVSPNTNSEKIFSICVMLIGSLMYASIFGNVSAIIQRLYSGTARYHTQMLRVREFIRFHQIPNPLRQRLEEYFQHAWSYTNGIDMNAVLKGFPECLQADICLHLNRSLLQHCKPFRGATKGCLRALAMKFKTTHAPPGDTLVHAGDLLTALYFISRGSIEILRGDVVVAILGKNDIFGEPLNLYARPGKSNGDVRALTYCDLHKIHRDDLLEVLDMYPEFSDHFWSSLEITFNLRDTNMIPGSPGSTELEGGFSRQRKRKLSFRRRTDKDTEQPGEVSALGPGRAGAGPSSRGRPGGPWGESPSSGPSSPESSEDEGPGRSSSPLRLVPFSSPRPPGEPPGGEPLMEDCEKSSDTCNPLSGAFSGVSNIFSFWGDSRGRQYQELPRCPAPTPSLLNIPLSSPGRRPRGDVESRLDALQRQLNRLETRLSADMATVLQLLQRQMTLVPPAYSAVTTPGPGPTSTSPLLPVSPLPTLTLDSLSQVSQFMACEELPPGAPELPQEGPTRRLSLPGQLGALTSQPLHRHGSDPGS
Outline: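 Channel function was assessed by thallium flux. Cells seeded the previous day and kept at 37 C took up FluxOR II dye over 1 h in the dark at room temperature, then sat another 10 min before stimulation.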
% is set by controls: 0 for no effect and ±100 for the full control effect.

CCCOC(=O)c1ccc(O)cc1
inactive: Potency [1] | max activation [3] -0.262% | Potency [4]
active: Potency [2] 48.6 µM

CC(C)=CCC[C@H](C)CC=O
inactive: Potency [1]

CN[C@H]1CC[C@@H](c2ccc(Cl)c(Cl)c2)c2ccc(S(N)(=O)=O)cc21
active: Potency [1] 61.1 µM | Potency [5] 1.42 µM | Potency [6] 50.2 µM | Potency [7] 39.9 µM
inactive: Potency [2] | Potency [8]

O=C(Nc1ccc([N+](=O)[O-])cc1)Nc1ccc([N+](=O)[O-])cc1 (tested in a mixture with another compound)
inactive: Potency [1] | Potency [2] | Potency [5] | Potency [6] | Potency [7] | Potency [8]

CCCCCN=C(N)N/N=C/c1c[nH]c2ccc(OC)cc12
active: Potency [1] 26.6 µM | Potency [7] 38.9 µM | Potency [8] 4.9 µM | Potency [10] 10.7 µM
inactive: Potency [2] | max activation [3] -0.704% | Potency [9] | Potency [5]

CC1(C)[C@H]2CC[C@]1(C)C(=O)C2
inactive: Potency [1] | Potency [2] | Potency [5] | Potency [6] | Potency [7]

O=C(CCN1CCC(c2ccccc2)C1)c1ccc2c(c1)OCCO2 (stereo not given)
inactive: Potency [1] | max activation [3] -4.55% | Potency [9] | Potency [4]
active: Potency [2] 13.3 µM | Potency [5] 2.19 µM

CCOC(=O)[C@H](O)[C@@H](O)C(=O)OCC
inactive: Potency [1] | Potency [2] | Potency [5] | Potency [6] | Potency [7]

O=C1OC2(c3ccccc31)c1ccc(O)c(Br)c1Oc1c2ccc(O)c1Br
active: Potency [1] 27.3 µM | Potency [6] 89.4 µM | Potency [7] 63.3 µM
inactive: Potency [2] | Potency [5] | Potency [8]

CS(=O)(=O)c1ccc([C@@H](CC2CCCC2)C(=O)Nc2cnccn2)cc1Cl
active: Potency [1] 61.1 µM

CCC(C)(C)c1ccc(CC(C)CN2C[C@@H](C)O[C@@H](C)C2)cc1 (stereo not given in full)
active: Potency [5] 6.92 µM | Potency [7] 27.5 µM | Potency [10] 9.52 µM
inactive: Potency [1] | Potency [2] | max activation [3] -0.729% | Potency [9]

c1ccc(-c2ccccc2-c2ccccc2)cc1
inactive: Potency [1] | Potency [5]
active: Potency [2] 61.1 µM | Potency [6] 20 µM | Potency [7] 22.4 µM | Potency [8] 3.17 µM

O=C1CCC(=O)N1
inactive: Potency [1] | Potency [2] | Potency [5] | Potency [6] | Potency [7]

Nc1ccc(N)c([N+](=O)[O-])c1
active: Potency [1] 54.5 µM

CCN(CCC#N)c1ccc(N=Nc2ccc([N+](=O)[O-])cc2)cc1
active: Potency [2] 6.11 µM
inactive: Potency [1] | Potency [5] | Potency [6] | Potency [7] | Potency [8]

O=C(NCc1ncc(C(F)(F)F)cc1Cl)c1c(Cl)cccc1Cl
active: Potency [2] 1.22 µM | Potency [5] 2.83 µM | Potency [6] 20 µM | Potency [8] 31.7 µM
inactive: Potency [1] | Potency [7]

O=C1OC(O)C(C(Cl)Cl)=C1Cl (stereo not given)
inactive: Potency [5] | Potency [6] | Potency [7] | Potency [8]
active: Potency [1] 50 µM | Potency [2] 22.4 µM

O=C(O)C[C@H](O)C[C@H](O)/C=C/c1c(C2CC2)nc2ccccc2c1-c1ccc(F)cc1
inactive: activity change, negative = cytotoxicity [1] -8.1% [at 19 µM] | activation [2] 12.4% [at 19 µM] | Potency [4] | activity change, negative = inhibition [5] -0.811% [at 23.6 µM] | activity change, negative = inhibition [8] -11.8% [at 23.6 µM] | activity change, negative = inhibition [10] 2.63% [at 15.8 µM]
active: Potency [9] 14.1 µM

C[C@H]1O[C@@H](O[C@H]2CC[C@@]3(C)[C@H](CC[C@@H]4[C@@H]3C[C@@H](O)[C@]3(C)[C@@H](C5=CC(=O)OC5)CC[C@]43O)C2)C[C@H](O)[C@@H]1O[C@H]1C[C@H](O)[C@H](O[C@H]2C[C@H](O)[C@H](O[C@@H]3O[C@H](CO)[C@@H](O)[C@H](O)[C@H]3O)[C@@H](C)O2)[C@@H](C)O1
inactive: Potency [1] | Potency [2] | max activation [3] 6.34% | Potency [9] | Potency [4] | Potency [5] | Potency [6] | Potency [7] | Potency [10]

C=C[Si](C)(C)Cl
inactive: activity change, negative = cytotoxicity [1] -0.712% [at 8.39 µM] | activation [2] 4.97% [at 8.39 µM] | activity change, negative = inhibition [5] 0.847% [at 10.5 µM] | activity change, negative = inhibition [6] -15.5% [at 10.5 µM] | activity change, negative = inhibition [7] -1.65% [at 10.5 µM] | activity change, negative = inhibition [8] -9.04% [at 10.5 µM]

C=C(C)CCO
inactive: Potency [1] | Potency [2] | Potency [5] | Potency [6] | Potency [7] | Potency [8]

CC(C)c1ccc2sc3ccccc3c(=O)c2c1
inactive: Potency [1]
active: Potency [2] 17.2 µM | Potency [5] 28.3 µM | Potency [6] 7.96 µM | Potency [7] 11.2 µM

Nc1cc([N+](=O)[O-])cc(Cl)c1O
inactive: Potency [2] | Potency [5]
active: Potency [1] 61.1 µM | Potency [6] 79.6 µM | Potency [7] 39.9 µM

CCCCCCCCSCc1cc(C)c(O)c(CSCCCCCCCC)c1
inactive: Potency [1] | Potency [2]
active: Potency [5] 5.03 µM | Potency [6] 7.1 µM | Potency [7] 8.94 µM | Potency [8] 25.2 µM

C=CC(=O)OCCOC1C2CCC1C1CC=CC12 (stereo not given)
inactive: activity change, negative = cytotoxicity [1] 6.81% [at 19 µM] | activation [2] 5.97% [at 19 µM] | activity change, negative = inhibition [5] -35.4% [at 23.6 µM] | activity change, negative = inhibition [7] -18.2% [at 23.6 µM]
active: Potency [6] 19 µM

O=C(O)CN(CCCN(CC(=O)O)CC(=O)O)CC(=O)O
inactive: activity change, negative = cytotoxicity [1] -12.2% [at 19 µM] | activation [2] 1.69% [at 19 µM] | activity change, negative = inhibition [5] 2.09% [at 23.6 µM] | activity change, negative = inhibition [6] -5.87% [at 23.6 µM] | activity change, negative = inhibition [7] -3.48% [at 23.6 µM]

N#Cc1ccc(C/C(=N/NC(=O)Nc2ccc(OC(F)(F)F)cc2)c2cccc(C(F)(F)F)c2)cc1
inactive: Potency [1]
active: Potency [2] 54.5 µM | Potency [5] 39.9 µM | Potency [6] 12.6 µM | Potency [7] 22.4 µM | Potency [8] 25.2 µM

C=CC(=O)O[C@H]1C[C@@H]2CC[C@@]1(C)C2(C)C
inactive: Potency [1] | Potency [2] | Potency [5] | Potency [6] | Potency [7]
